# In PubChem BioAssay AID1347426 (Functional Genomics Laboratory (NCATS/FGL), 2020):
# The whole screen tested about 31,000 sequences, of which about 1,400 (4.5%) were called active. The sample as a whole holds a higher share of actives than the screen did. A number with no mark means an inactive call.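 Rule for the calls: active = median seed-adjusted z-score above 1 or below -1; inactive = the rest.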
# Test: Novel Modifiers of Survival Motor Neuron (SMN) Protein: Gene Identification via Genome-wide siRNA Screen;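 note: luminescence tracks full-length SMN protein made from the SMN2 reporter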
# Conditions: HEK293T SMN2-luciferase reporter, siRNA knockdown, 72 h; actives lie on both sides
# Method in brief: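 Luciferase signal, proportional to full-length SMN made from an SMN2 cDNA reporter in stable HEK293T cells, was read 72 h after siRNA reverse transfection. Values were expressed as MAD scores after non-targeting-control normalization and log10 conversion; seed analysis flagged off-targets.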
row,Sequence,median seed-adjusted z-score
1,CUAUUAACAUGGUGACAGATT against EIF4A1,-1.05 (active)
2,GGGUGAUCUUGAUACUGCATT against TOP2B,0.225
3,GUGCUAACUCAAUUCCAUATT against SSBP3,0.00592
4,CAUCACCUGUAGAACCUGATT against PIAS2,-0.096
5,GCAUAGACACCAUCAUCAATT against GCLC,-0.21
6,CGUCAACGAUCGGAAGAAATT against TTLL9,0.0534
7,CAAUCUUCUUGGGAUUAUUTT against TRPC7,0.146
8,CCUUCAAUCACCGACCUUATT against SYNJ2,0.0202
9,GGAACAUUCCUGUGCAACATT against MTMR3,0.281
10,GACUGUAUCCAAACGAAUUTT against SLITRK2,-0.246
11,CCUUGUCACAGGUCAAUCATT against VWF,0.159
12,CAUUAGUACUUCGAUCUAUTT against PHCA,0.0568
13,AAACCAUCAUGCUGAGGUGTT against FCGR2A,-0.19
14,GGAAGGCAGAUGUAUCUUUTT against CMPK1,-0.363
15,AGACGAUCCGGGUAAAGUUTT against LSM7,-0.45
16,CACCUGCGAGUGUUCCAAUTT against CSTB,1.08 (active)
17,CGGUAAUAGCAAUUCAGCATT against HEATR6,0
18,GCAUCCCUACGGUUGUUGATT against EIF2B4,0
19,CAGAAGACCUGGUGCCCUATT against SPI1,0.384
20,GAAUGAAGGUUUAUAUUGATT against EPHB3,-0.407
21,GGAUCUAUCUCAUCAAACATT against NDUFC1,0
22,CCCUCUUCCUUAUCCUGCATT against PITPNM1,-0.203
23,GGGACGAGAUCAACGAGAATT against KIF5A,-0.348

row,Sequence,median seed-adjusted z-score
1,CAAGGACACUUCAUCGUGATT against AVPR2,-0.262
2,GAAUCUACCUUGCUGCUCATT against G6PC,-0.628
3,CGGAUGUUCUUUACACUAUTT against HNRNPL,1.04 (active)
4,GGAAGAUUAUUACAGUCGATT against RERE,0.129
5,AGCCUAUGGUCGGAACGAATT against APOBEC3F,-0.315
6,CCGCUGCAACAACCAGAAATT against LRP3,-1.05 (active)
7,CAUCAAGCCUCAUCUAAUATT against CHD1,-1.03 (active)
8,GAAUCUGUCAGGAAUGACATT against RARB,0.409
9,GAUUACUGGUGCGAUGUUATT against L3MBTL4,-0.189
10,GGGAAGAUCCUGUACAUCUTT against PER2,-0.113
11,CCUCCUCUGCUUAUCGUAUTT against GLT8D1,1.22 (active)
12,GCAUGUAAGAAUCCACAAUTT against ZNF187,0.419
13,ACAAGAUGACCAACACUAATT against ARHGAP1,-1.14 (active)
14,CCACGGCUGCAACAUCUUUTT against PDE2A,-0.2
15,CUGCUCACCCUUUACAUCATT against KIF12,0.0971
16,GGUCGAAUGAUAAGGUGUATT against PTK2,-0.0806
17,GCAAGUGACUGCUAUCAAUTT against GRIA2,-1.02 (active)
18,GGCUGAAAUUGUAACCCUATT against TPD52L3,0.552
19,CAGUGCACAGUGAAACCAATT against ADAM11,0.102
20,GCUUUCUACAAGUAUAAGATT against ERO1LB,0.565
21,UCUGCUAACCUGAAAGUAATT against CARD8,0.115
22,GCUCUUCGAGAGAACCUGUTT against TUBG1,0.618
23,GGUCAACGAUGACAACCGATT against ITGB4,-0.226

row,Sequence,median seed-adjusted z-score
1,CGGAGACCGUACGAAAGUATT against A2M,-1.96 (active)
2,AGCUCACACUAUGCAUUGATT against KRTAP2-2,-0.212
3,CAGCAUUUAUCAAGUCUUATT against BMP6,0.301
4,GAAUUGGACUGGAUGCUAATT against DGKK,0
5,UGAGUAUGCCUACCUCAAATT against HNF4A,-0.0274
6,GGUCUGUACUGGGAUUCAUTT against PKD2L2,-0.0723
7,CACAUUAAAGUGUAAAGAATT against PIP3-E,0.676
8,GCUUUGGAAGGGUUUGAUATT against DCT,-0.184
9,CUACCAGGAUGUUGAUAAATT against ZNF761,0.291
10,CUACGGCUACGUCUACAUCTT against GPR25,0.377
11,GCAUUUCGCCUGACCAUUATT against SENP1,0.625
12,GCAAACAAGUGAUAGUGAUTT against RBM11,-0.0341
13,CCAUGAUCCUGAUAGGCAATT against PLAT,0.246
14,GGUCAUUAUUGGUGAGCAATT against HARS2,0
15,GGAUCUCAUGCACAUCUCATT against PLA2G6,-0.123
16,CCAGUCGCGUAAGACAACATT against PYDC1,-1.44 (active)
17,UUUCCAAACAAGUACCUAATT against CKS2,0.0907
18,GAACUUGACCAUUAUAUCATT against PHKA2,0.304
19,CGCCUUGAAUGGGAGCAAATT against C2,-0.0549
20,GAAUUCAGAUGCGAGUAAATT against RFX6,0.119
21,AGCCCAAGGUGGAACAAUCTT against CREM,-2.37 (active)
22,GUACGUCCAUUAUGGAGAATT against GPR82,-0.83
23,GGAUCCAGCUUUUCCUCGATT against ABCC10,-1.56 (active)
